Test in all cases: NCI-60 one-dose screen, 48 h (100 = growth as untreated, 0 = no growth, -100 = all killed)
One assay concerns HCT-15 colon. The settings on record: 10 µM unless noted.
The subject of another assay is HT29 colon. The settings on record: 10 µM unless noted.
A further assay relates to SNB-75 CNS. Conditions: 10 µM unless noted.
For a further assay, the system named is SNB-19 CNS. The settings on record: 10 µM unless noted.
For a further assay, the system named is U251 CNS. The settings on record: 10 µM unless noted.
In another assay the test system is PC-3 prostate. The settings on record: 10 µM unless noted.
Another assay deals with SK-MEL-5 melanoma. Conditions: 10 µM unless noted.
The next assay has as its system UACC-62 melanoma. Conditions: 10 µM unless noted.
In a further assay the test system is SK-MEL-2 melanoma. The settings on record: 10 µM unless noted.
The next assay concerns EKVX NSCLC. The settings on record: 10 µM unless noted.
In a further assay the test system is SN12C renal. Conditions: 10 µM unless noted.
Another assay has as its system UO-31 renal. Conditions: 10 µM unless noted.
In a further assay the test system is TK-10 renal. Conditions: 10 µM unless noted.
Another assay concerns ACHN renal. Conditions: 10 µM unless noted.
The next assay deals with CAKI-1 renal. The settings on record: 10 µM unless noted.
The subject of the next assay is A498 renal. The settings on record: 10 µM unless noted.
The next assay relates to CCRF-CEM leukemia. Conditions: 10 µM unless noted.
In a further assay the test system is MOLT-4 leukemia. Conditions: 10 µM unless noted.
A further assay concerns LOX IMVI melanoma. Conditions: 10 µM.
A further assay has as its system SK-MEL-28 melanoma. Conditions: 10 µM unless noted.

Structures are written as SMILES. The panel holds about 83,000 compounds, 20% with a hit somewhere; the sample as a whole holds those more often.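 Testing used 96-well plates and a 48-hour single-concentration exposure. Example: -40 means 40% of the starting cells died.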 Unmarked numbers belong to inactive results. Active and inactive are the calls of the source. The calls were made as follows: active = growth percent below 10; inactive = the rest.

On to `CCC12OC(COc3ccccc3)CN1CCN2c1ccccc1` (centres undefined), for which the growth with HCT-15 colon was 105% [100 µM]; in the assay on HT29 colon it was 111% [100 µM]; in the assay with SNB-75 CNS, 84.4% [100 µM]; in the assay on SNB-19 CNS, 96.9% [100 µM]; with U251 CNS, 101% [100 µM]; in the assay on PC-3 prostate, 102% [100 µM]. For the same molecule, the growth with SK-MEL-5 melanoma was 104% [100 µM]; in the assay with UACC-62 melanoma it was 89.5% [100 µM]; with SK-MEL-2 melanoma, 99.4% [100 µM]; with EKVX NSCLC it was 95.2% [100 µM]; in the assay on SN12C renal it was 96.1% [100 µM]; in the assay with UO-31 renal, 75.2% [100 µM]. Also, the growth was 146% [100 µM] in the assay on TK-10 renal; 97.3% [100 µM] with ACHN renal; 89% [100 µM] in the assay on CAKI-1 renal; 107% [100 µM] in the assay with A498 renal; 101% [100 µM] with CCRF-CEM leukemia; 94.5% [100 µM] in the assay with MOLT-4 leukemia.
For `CC(C)C(=O)OCCOc1ccc(C(C)(C)C)cc1`, the growth is 100% with HCT-15 colon; 93.1% in the assay on HT29 colon; 94.1% in the assay with SNB-75 CNS; 98.8% in the assay on SNB-19 CNS; 88.4% with U251 CNS; 91.6% with PC-3 prostate. Further, the growth with SK-MEL-5 melanoma was 102%; with LOX IMVI melanoma it was 95.8%; in the assay on SK-MEL-28 melanoma, 110%; in the assay with SK-MEL-2 melanoma, 92.3%; with EKVX NSCLC, 103%; in the assay on SN12C renal, 89.4%. Moreover, the growth is 89.6% in the assay with UO-31 renal; 93.7% in the assay with TK-10 renal; 101% in the assay on ACHN renal; 100% in the assay on CAKI-1 renal; 94.2% with A498 renal; 98.6% in the assay on CCRF-CEM leukemia. In addition, the growth in the assay with MOLT-4 leukemia was 114%.
As to `C1CCc2onc(-c3noc4c3CCCCC4)c2CC1`, the growth with HCT-15 colon was 103%; in the assay on HT29 colon, 103%; with SNB-75 CNS, 112%; in the assay with SNB-19 CNS it was 98%; in the assay on U251 CNS, 107%; with PC-3 prostate, 102%. In addition, the growth in the assay on SK-MEL-5 melanoma is 101%; with UACC-62 melanoma, 102%; in the assay on SK-MEL-28 melanoma it was 112%; with SK-MEL-2 melanoma, 120%; in the assay with EKVX NSCLC it was 106%; in the assay on SN12C renal, 95.6%. Further, the growth with UO-31 renal is 91.1%; with TK-10 renal, 108%; in the assay with CAKI-1 renal, 95.6%; in the assay with A498 renal it was 146%; with CCRF-CEM leukemia, 99.3%; with MOLT-4 leukemia, 102%.
As to `NCCCN1CCCC1=O`, the growth with HCT-15 colon was 116%; with HT29 colon it was 112%; in the assay with SNB-75 CNS, 116%; with SNB-19 CNS, 95.3%; with U251 CNS it was 108%; with PC-3 prostate, 96.9%. Moreover, the growth is 100% in the assay on SK-MEL-5 melanoma; 96.4% in the assay with UACC-62 melanoma; 117% in the assay with SK-MEL-2 melanoma; 122% in the assay with EKVX NSCLC; 97.5% in the assay with SN12C renal; 95.7% in the assay with UO-31 renal. Also, the growth in the assay on TK-10 renal was 100%; in the assay on ACHN renal it was 113%; in the assay with CAKI-1 renal, 109%; in the assay on A498 renal, 103%; in the assay on CCRF-CEM leukemia it was 114%; with MOLT-4 leukemia, 97.1%.
With `Cc1ccc(C2CCCCC2)cc1Br`, the growth in the assay on HCT-15 colon was 100%; with HT29 colon, 95.8%; with SNB-75 CNS, 98.4%; in the assay on SNB-19 CNS, 95.6%; with U251 CNS, 88.1%; in the assay on PC-3 prostate, 94%. Besides, the growth in the assay with SK-MEL-5 melanoma is 102%; with LOX IMVI melanoma, 103%; in the assay on SK-MEL-28 melanoma, 101%; with SK-MEL-2 melanoma, 99%; in the assay on EKVX NSCLC, 98.9%; in the assay with SN12C renal it was 101%. Further, the growth in the assay with UO-31 renal is 83.2%; in the assay with TK-10 renal, 98.7%; in the assay on ACHN renal it was 101%; in the assay with CAKI-1 renal, 90.3%; in the assay with A498 renal it was 88.6%; in the assay with CCRF-CEM leukemia it was 103%. The growth in the assay with MOLT-4 leukemia was 110%.
Consider `c1ccc(Oc2c3ccccc3nc3ccccc23)cc1`, for which the growth in the assay with HCT-15 colon is 14.6%; in the assay with HT29 colon, 2.51% (active); in the assay with SNB-75 CNS, 41.5%; in the assay on SNB-19 CNS it was 91.9%; in the assay with U251 CNS, 11.7%; in the assay on PC-3 prostate it was 20.1%. Also, the growth in the assay on SK-MEL-5 melanoma is 13.6%; in the assay with LOX IMVI melanoma, 31.3%; in the assay on SK-MEL-28 melanoma it was 61.2%; in the assay with SK-MEL-2 melanoma it was 39.9%; in the assay with EKVX NSCLC, 62.1%; in the assay on SN12C renal, 24.3%. The growth in the assay on UO-31 renal is 43.8%; in the assay with TK-10 renal it was 57.6%; with ACHN renal it was 31.9%; in the assay with CAKI-1 renal it was -20.4% (active); in the assay with A498 renal, 33%; with CCRF-CEM leukemia, 14.2%. Besides, the growth with MOLT-4 leukemia is 14.5%.
For the molecule `NNC(=O)c1ccccc1N`, the growth with HCT-15 colon was 110%; in the assay on HT29 colon, 106%; in the assay with SNB-75 CNS, 87.9%; with SNB-19 CNS it was 114%; in the assay on U251 CNS it was 106%; with PC-3 prostate, 101%. For the same molecule, the growth with SK-MEL-5 melanoma is 107%; with LOX IMVI melanoma it was 105%; in the assay on SK-MEL-28 melanoma, 117%; in the assay with SK-MEL-2 melanoma, 168%; in the assay on EKVX NSCLC, 110%; in the assay with SN12C renal it was 108%. The growth was 99.2% with UO-31 renal; 129% in the assay with TK-10 renal; 111% with ACHN renal; 104% with CAKI-1 renal; 140% with A498 renal; -39.5% (active) in the assay on CCRF-CEM leukemia. Besides, the growth in the assay on MOLT-4 leukemia is 112%.
Regarding `CN(C)CCOC(=O)Nc1ccc(Cc2ccc(NC(=O)OCCN(C)C)cc2)cc1`, the growth was 63.1% [100 µM] in the assay on HCT-15 colon; 14.5% [100 µM] with HT29 colon; 89% [100 µM] with SNB-75 CNS; 99.6% [100 µM] in the assay on SNB-19 CNS; 69.4% [100 µM] in the assay on U251 CNS; 60.5% [100 µM] with PC-3 prostate. Further, the growth in the assay with SK-MEL-5 melanoma is 54.8% [100 µM]; in the assay with UACC-62 melanoma, 1.99% [100 µM] (active); with SK-MEL-28 melanoma, 18.7% [100 µM]; in the assay with SK-MEL-2 melanoma, 101% [100 µM]; with EKVX NSCLC, 102% [100 µM]; in the assay on SN12C renal, 97.5% [100 µM]. For the same molecule, the growth is 68.6% [100 µM] in the assay with UO-31 renal; 124% [100 µM] with TK-10 renal; 86.8% [100 µM] with ACHN renal; 73% [100 µM] in the assay on CAKI-1 renal; 126% [100 µM] with A498 renal; 51.3% [100 µM] in the assay on CCRF-CEM leukemia. Further, in the assay with MOLT-4 leukemia, the growth was 37.6% [100 µM].

Source of the values: PubChem BioAssay (NCI).
